Test in all cases: DAPPL (digital affinity profiling via proximity ligation, sequencing); 10 mM Tris-HCl pH 7.5, 50 mM NaCl, 1 mM DTT, 4% glycerol, room temperature, 30 min; GST-TFs on glutathione beads, 16-mer random dsDNA library, 0.1% formaldehyde crosslink after washing; high values mean tight binding
In assay [1] the target is T1, FEV (Homo sapiens, UniProt Q99581 1-238).
T1 sequence: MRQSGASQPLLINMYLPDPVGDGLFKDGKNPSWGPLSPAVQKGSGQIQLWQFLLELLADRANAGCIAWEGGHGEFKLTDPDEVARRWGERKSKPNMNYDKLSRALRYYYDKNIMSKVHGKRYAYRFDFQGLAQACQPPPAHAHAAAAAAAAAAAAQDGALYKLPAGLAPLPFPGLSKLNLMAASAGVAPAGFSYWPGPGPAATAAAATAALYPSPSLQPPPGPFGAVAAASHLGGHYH
As to conditions: protein: recombinant; tags: N-terminal GST; dsDNA, one strand shown. In a few lines:
(§1)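 Binding signal is given per hexamer as its read frequency for a factor divided by its frequency in the tag-only sample. GST-fused human transcription factors were expressed in yeast, captured on glutathione beads, barcoded with DNA and pooled with that sample, then incubated with 200 nmole of a 16-mer random double-stranded DNA library in Tris/NaCl/DTT/glycerol buffer for 30 min at room temperature. The pools were then washed, crosslinked, proximity-ligated, amplified by PCR and sequenced on an Illumina NextSeq500.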

In assay [2] the target is ETV5 (Homo sapiens, UniProt P41161 1-510). The note with it: protein: recombinant; tags: N-terminal GST; dsDNA, one strand shown. In a few lines: as §1
In assay [3] the target is HSF1 (Homo sapiens, UniProt Q00613 1-529). The note with it: protein: recombinant; tags: N-terminal GST; chain copies: 3; dsDNA, one strand shown. In a few lines:
as §1

Assay [4] concerns the target T2, SPIC (Homo sapiens, UniProt Q8N5J4 1-248).
T2 sequence: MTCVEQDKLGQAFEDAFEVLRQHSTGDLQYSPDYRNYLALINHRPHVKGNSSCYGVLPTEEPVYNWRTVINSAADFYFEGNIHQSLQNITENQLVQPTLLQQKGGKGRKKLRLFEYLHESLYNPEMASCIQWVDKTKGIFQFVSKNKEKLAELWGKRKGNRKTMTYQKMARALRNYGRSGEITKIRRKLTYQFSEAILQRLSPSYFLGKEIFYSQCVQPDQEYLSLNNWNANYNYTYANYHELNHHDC
As to conditions: protein: recombinant; tags: N-terminal GST; dsDNA, one strand shown. Put shortly:
as §1

In assay [5] the target is ELF4 (Homo sapiens, UniProt Q99607 1-663). The note with it: protein: recombinant; tags: N-terminal GST; dsDNA, one strand shown. In a few lines: as §1
Assay [6] deals with T3, ELK4 (Homo sapiens, UniProt P28324-2 1-405).
T3 sequence: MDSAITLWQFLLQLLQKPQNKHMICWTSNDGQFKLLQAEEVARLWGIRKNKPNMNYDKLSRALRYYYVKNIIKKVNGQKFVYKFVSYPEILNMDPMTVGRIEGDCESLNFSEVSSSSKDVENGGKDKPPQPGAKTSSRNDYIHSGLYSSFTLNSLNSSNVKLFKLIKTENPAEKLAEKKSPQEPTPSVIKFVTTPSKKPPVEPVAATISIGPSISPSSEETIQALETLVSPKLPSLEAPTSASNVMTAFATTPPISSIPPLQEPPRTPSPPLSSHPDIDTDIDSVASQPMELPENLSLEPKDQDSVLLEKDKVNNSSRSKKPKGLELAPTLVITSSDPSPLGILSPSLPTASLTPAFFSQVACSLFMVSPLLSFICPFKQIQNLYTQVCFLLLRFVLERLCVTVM
As to conditions: protein: recombinant; tags: N-terminal GST; dsDNA, one strand shown. In a few lines:
as §1

The target of assay [7] is T4, ETV2 (Homo sapiens, UniProt O00321 1-342).
T4 sequence: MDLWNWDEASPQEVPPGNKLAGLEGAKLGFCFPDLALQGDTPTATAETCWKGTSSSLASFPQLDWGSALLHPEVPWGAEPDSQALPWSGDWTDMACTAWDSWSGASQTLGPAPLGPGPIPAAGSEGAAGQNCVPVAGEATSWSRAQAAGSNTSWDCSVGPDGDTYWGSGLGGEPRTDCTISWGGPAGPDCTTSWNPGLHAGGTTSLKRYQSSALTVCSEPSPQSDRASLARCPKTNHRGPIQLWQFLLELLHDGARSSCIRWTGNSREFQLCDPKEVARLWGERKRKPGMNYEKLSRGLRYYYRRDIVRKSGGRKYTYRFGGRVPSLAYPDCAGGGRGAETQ
As to conditions: protein: recombinant; tags: N-terminal GST; dsDNA, one strand shown. In a few lines: as §1

The target of assay [8] is T5, ELF3 (Homo sapiens, UniProt P78545 1-371).
T5 sequence: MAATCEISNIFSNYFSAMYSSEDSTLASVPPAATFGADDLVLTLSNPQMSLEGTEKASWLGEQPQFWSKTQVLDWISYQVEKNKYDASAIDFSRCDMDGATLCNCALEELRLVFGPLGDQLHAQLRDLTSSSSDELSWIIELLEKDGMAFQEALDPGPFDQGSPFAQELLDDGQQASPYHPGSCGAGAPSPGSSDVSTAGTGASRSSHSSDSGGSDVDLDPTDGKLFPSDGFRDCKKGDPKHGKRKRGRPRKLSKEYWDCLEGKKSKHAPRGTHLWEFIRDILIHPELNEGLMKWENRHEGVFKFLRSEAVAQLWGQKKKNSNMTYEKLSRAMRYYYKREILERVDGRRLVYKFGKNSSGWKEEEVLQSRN
The note with it: protein: recombinant; tags: N-terminal GST; dsDNA, one strand shown. Put shortly:
as §1

The target of assay [9] is CRX (Homo sapiens, UniProt O43186 1-299). The note with it: protein: recombinant; tags: N-terminal GST; dsDNA, one strand shown. Put shortly: as §1
Assay [10] addresses ETV1 (Homo sapiens, UniProt P50549 1-477). As to conditions: protein: recombinant; tags: N-terminal GST; dsDNA, one strand shown. Put shortly:
as §1

Assay [11] concerns the target T6, ERF (Homo sapiens, UniProt P50548 1-548).
T6 sequence: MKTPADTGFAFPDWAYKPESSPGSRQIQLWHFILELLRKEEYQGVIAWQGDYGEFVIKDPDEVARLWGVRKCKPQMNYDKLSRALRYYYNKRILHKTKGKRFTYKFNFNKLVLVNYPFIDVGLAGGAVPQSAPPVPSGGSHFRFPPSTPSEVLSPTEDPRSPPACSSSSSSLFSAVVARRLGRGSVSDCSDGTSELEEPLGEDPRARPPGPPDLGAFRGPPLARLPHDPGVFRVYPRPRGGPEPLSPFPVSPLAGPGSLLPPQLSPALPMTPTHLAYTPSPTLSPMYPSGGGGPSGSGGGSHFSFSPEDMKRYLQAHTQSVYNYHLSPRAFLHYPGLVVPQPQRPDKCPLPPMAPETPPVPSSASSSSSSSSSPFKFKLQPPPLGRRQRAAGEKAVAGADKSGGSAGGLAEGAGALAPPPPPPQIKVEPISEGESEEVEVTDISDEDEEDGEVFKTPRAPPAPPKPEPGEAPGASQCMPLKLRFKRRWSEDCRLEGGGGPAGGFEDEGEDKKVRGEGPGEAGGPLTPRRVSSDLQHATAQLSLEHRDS
The note with it: protein: recombinant; tags: N-terminal GST; dsDNA, one strand shown. In a few lines: as §1

The target in assay [12] is T7, ETV3L (Homo sapiens, UniProt Q6ZN32 1-361).
T7 sequence: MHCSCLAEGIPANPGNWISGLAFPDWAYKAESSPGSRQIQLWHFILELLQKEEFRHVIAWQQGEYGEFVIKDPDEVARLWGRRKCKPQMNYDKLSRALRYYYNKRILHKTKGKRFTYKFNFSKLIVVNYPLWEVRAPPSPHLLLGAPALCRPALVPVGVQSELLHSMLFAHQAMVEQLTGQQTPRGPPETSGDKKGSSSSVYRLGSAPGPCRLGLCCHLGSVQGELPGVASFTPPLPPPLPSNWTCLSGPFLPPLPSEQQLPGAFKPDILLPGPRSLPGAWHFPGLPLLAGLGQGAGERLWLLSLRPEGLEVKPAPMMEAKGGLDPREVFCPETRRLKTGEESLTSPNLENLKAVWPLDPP
The note with it: protein: recombinant; tags: N-terminal GST; dsDNA, one strand shown. In a few lines: as §1

The target in assay [13] is T8, ETS2 (Homo sapiens, UniProt P15036 1-469).
T8 sequence: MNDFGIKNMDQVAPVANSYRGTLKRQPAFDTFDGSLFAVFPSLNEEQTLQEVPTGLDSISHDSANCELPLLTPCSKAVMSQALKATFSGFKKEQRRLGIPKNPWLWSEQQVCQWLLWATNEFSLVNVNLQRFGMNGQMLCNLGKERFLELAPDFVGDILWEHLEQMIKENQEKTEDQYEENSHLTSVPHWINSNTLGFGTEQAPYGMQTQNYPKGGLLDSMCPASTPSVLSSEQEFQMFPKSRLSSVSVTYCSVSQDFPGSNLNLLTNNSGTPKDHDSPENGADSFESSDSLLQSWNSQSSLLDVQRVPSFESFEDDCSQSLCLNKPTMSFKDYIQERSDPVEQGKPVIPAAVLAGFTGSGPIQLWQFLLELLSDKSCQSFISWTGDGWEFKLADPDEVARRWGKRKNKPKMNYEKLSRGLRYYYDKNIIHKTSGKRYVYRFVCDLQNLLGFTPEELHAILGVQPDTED
As to conditions: protein: recombinant; tags: N-terminal GST; dsDNA, one strand shown. Put shortly: as §1

Assay [14] addresses T9, SPDEF (Homo sapiens, UniProt O95238 1-335).
T9 sequence: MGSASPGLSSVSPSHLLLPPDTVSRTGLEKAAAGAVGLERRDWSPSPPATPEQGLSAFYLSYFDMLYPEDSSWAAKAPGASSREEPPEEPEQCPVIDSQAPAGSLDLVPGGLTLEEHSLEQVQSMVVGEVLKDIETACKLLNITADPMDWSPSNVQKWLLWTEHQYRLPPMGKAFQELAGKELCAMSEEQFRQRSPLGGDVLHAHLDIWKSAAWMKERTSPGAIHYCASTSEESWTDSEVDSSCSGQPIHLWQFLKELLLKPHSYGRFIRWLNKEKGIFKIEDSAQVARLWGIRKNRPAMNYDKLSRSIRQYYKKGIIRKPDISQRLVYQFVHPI
The note with it: protein: recombinant; tags: N-terminal GST; dsDNA, one strand shown. In a few lines: as §1

Assay [15] deals with T10, ETV7 (Homo sapiens, UniProt Q9Y603 1-341).
T10 sequence: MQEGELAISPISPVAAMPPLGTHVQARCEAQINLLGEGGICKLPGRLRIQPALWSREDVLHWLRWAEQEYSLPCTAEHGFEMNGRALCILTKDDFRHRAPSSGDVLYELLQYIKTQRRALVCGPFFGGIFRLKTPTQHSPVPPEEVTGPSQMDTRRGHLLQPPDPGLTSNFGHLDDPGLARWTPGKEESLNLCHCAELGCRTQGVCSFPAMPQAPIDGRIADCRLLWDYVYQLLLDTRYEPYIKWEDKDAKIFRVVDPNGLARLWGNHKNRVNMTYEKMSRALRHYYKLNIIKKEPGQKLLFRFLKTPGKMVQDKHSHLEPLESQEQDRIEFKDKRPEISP
The note with it: protein: recombinant; tags: N-terminal GST; dsDNA, one strand shown. Put shortly: as §1

Assay [16] has as its target T11, ELF5 (Homo sapiens, UniProt Q9UKW6-2 1-255).
T11 sequence: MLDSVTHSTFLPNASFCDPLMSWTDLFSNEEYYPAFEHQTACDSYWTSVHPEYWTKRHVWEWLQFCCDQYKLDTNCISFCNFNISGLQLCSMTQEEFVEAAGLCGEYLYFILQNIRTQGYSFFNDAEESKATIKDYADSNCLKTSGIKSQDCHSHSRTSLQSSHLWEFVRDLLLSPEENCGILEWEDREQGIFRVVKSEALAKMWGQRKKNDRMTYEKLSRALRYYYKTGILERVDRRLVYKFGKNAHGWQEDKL
As to conditions: protein: recombinant; tags: N-terminal GST; dsDNA, one strand shown. In a few lines:
as §1

Assay [17] addresses T12, ETV3 (Homo sapiens, UniProt P41162-2 1-143).
T12 sequence: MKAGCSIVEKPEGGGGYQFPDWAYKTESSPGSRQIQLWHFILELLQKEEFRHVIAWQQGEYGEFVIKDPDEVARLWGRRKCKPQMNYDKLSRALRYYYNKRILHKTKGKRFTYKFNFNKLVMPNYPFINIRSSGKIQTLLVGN
As to conditions: protein: recombinant; tags: N-terminal GST; dsDNA, one strand shown. In a few lines:
as §1

Assay [18] deals with ETV6 (Homo sapiens, UniProt P41212 1-452). As to conditions: protein: recombinant; tags: N-terminal GST; dsDNA, one strand shown. In a few lines: as §1
ETV6, sequence (P41212 whole entry): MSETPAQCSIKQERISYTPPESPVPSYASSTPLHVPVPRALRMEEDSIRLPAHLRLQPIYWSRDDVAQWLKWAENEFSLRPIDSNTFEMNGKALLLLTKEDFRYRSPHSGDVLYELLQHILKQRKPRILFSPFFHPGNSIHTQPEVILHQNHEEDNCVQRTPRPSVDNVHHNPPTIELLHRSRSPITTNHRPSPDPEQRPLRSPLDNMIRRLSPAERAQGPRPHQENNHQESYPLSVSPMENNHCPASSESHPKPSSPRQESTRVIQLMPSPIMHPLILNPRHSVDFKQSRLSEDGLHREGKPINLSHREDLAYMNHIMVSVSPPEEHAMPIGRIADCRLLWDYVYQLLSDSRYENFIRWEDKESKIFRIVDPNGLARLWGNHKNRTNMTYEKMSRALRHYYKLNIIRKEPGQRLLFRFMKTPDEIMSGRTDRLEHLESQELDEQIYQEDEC

CRX, sequence (O43186 whole entry): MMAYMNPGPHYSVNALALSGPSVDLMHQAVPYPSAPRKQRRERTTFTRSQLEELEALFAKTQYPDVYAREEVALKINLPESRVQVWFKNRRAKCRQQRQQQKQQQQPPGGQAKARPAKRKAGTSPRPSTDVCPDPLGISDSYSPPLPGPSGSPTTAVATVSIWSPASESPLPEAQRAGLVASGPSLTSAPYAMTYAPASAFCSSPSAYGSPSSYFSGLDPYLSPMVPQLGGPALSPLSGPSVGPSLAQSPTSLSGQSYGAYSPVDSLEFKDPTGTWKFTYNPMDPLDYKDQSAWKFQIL
ELF4, sequence (Q99607 whole entry): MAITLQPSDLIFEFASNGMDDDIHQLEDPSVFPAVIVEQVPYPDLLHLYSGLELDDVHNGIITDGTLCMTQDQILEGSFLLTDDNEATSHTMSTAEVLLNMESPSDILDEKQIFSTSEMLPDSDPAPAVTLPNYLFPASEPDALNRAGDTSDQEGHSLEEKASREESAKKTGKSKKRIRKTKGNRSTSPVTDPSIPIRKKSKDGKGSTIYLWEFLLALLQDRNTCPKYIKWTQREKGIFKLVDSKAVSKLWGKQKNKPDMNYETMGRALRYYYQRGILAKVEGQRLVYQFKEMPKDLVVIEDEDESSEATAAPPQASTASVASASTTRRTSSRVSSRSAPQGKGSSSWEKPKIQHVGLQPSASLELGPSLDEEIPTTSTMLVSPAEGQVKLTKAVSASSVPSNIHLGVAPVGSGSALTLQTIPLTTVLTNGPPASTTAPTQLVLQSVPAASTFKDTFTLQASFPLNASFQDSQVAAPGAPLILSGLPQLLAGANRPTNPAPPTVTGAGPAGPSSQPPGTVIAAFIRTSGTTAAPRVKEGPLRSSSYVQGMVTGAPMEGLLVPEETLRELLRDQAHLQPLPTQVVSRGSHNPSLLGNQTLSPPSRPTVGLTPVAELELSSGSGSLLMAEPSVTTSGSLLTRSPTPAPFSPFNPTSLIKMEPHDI
ETV5, sequence (P41161 whole entry): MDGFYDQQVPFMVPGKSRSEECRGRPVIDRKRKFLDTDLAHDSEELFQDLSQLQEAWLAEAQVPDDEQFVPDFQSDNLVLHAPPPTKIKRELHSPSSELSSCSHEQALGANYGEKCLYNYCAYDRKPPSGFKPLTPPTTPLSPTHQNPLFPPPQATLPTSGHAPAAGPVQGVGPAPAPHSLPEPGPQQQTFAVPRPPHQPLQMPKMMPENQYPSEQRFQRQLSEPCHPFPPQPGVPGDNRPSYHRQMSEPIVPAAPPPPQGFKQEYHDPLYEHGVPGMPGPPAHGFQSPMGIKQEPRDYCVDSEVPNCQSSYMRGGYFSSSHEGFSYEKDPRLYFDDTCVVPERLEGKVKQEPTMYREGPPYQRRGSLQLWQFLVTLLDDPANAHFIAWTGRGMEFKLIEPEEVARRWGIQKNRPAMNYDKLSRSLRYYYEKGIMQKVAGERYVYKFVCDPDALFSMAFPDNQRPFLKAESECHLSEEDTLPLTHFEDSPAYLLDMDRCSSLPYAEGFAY
ETV1, sequence (P50549 whole entry): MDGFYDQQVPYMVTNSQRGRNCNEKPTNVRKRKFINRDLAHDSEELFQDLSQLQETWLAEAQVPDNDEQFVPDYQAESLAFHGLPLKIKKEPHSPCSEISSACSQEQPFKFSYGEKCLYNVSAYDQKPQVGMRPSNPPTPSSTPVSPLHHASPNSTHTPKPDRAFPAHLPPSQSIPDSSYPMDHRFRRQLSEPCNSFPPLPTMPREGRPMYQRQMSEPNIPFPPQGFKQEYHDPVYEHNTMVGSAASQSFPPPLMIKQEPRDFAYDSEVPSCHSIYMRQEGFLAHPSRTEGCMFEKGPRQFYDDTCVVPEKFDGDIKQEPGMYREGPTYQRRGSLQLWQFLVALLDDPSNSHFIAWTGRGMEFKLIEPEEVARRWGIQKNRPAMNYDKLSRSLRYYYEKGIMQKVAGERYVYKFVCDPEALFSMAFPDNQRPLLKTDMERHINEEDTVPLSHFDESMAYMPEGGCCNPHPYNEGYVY
HSF1, sequence (Q00613 whole entry): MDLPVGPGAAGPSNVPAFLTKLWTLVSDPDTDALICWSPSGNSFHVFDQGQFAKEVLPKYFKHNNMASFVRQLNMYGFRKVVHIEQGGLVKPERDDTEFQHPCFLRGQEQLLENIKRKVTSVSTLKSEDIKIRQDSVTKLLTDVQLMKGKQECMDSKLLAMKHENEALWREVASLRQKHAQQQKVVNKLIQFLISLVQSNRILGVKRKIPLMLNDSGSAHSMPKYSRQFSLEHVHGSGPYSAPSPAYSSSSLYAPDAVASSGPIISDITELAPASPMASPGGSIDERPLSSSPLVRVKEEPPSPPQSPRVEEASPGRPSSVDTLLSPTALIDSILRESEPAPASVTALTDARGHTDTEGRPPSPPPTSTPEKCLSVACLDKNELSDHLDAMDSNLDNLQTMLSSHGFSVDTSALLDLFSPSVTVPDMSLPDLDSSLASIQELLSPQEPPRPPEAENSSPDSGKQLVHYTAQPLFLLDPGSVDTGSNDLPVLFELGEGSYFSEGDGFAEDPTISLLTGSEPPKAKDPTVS

With GCCTAC, the binding signal was 1.2 fold enrichment (6-mer frequency, TF over GST control) in assay [1]; 1.16 fold enrichment (6-mer frequency, TF over GST control) in [2]; 1.01 fold enrichment (6-mer frequency, TF over GST control) in [3]; 1.37 fold enrichment (6-mer frequency, TF over GST control) in assay [4]; 1.26 fold enrichment (6-mer frequency, TF over GST control) in assay [5]; 1.38 fold enrichment (6-mer frequency, TF over GST control) in [6]. In addition, the binding signal in [7] is 1.16 fold enrichment (6-mer frequency, TF over GST control); in assay [8] it was 1.1 fold enrichment (6-mer frequency, TF over GST control); in [9] it was 1.12 fold enrichment (6-mer frequency, TF over GST control); in [10], 1.2 fold enrichment (6-mer frequency, TF over GST control); in [11], 1.12 fold enrichment (6-mer frequency, TF over GST control); in assay [12], 1.29 fold enrichment (6-mer frequency, TF over GST control). The binding signal was 1.23 fold enrichment (6-mer frequency, TF over GST control) in assay [13]; 1.12 fold enrichment (6-mer frequency, TF over GST control) in [14]; 1.08 fold enrichment (6-mer frequency, TF over GST control) in assay [15]; 1.17 fold enrichment (6-mer frequency, TF over GST control) in assay [16]; 1.3 fold enrichment (6-mer frequency, TF over GST control) in assay [17]; 1.19 fold enrichment (6-mer frequency, TF over GST control) in [18].

These data come from PMC7862700, “An all-to-all approach to the identification of sequence-specific readers for epigenetic DNA modifications on cytosine”.
